Screening results deposited in PubChem BioAssay by National Center for Advancing Translational Sciences (NCATS).
Compounds with a hit are over-represented: about 5.9% of the library has one in this group of screens.
HepG2 viability – kills HepG2 cells in TGF-b inhibitor counter-screen. HepG2 CAGA-GFP viability, ATP luminescence, 18 h. Potency, µM (titrated, usually from 46.1 µM), inactives show at the top dose activity change, negative = cytotoxicity, usual class: cytotoxic. actives 0.76% (n = 410,000). AID 588856
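CellTiter-Glo luminescence gave cytotoxicity after 18 hours at 37 degrees C. The cells were HepG2 CAGA-GFP in 1% FBS DMEM, stimulated with 500 pg/mL TGF-beta after compound addition. %Activity was normalised to no-cell wells (complete cell-killing) and DMSO (no toxicity), and curves were fitted and classified.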
ATXN2 expr inh – inhibitors of ATXN2 expression; HEK-293 ATXN2-luciferase reporter, luminescence, 24 h; actives 0.72% (n = 360,000); AID 1745845; Potency, µM (titrated, usually from 57 µM), inactives show at the top dose activity change, negative = inhibition, hits mostly inhibitors; further: on the % scale 0 is the no-effect control and ±100 the full control effect; nearly all actives have a fitted effect of over 55% in size
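ATXN2-luciferase reporter cells (luciferase flanked by upstream and downstream ATXN2 gene portions) were treated 24 h at 37 °C with compounds at up to 57 uM. SteadyGlo luminescence gave expression; GF-AFC fluorescence gave viability.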
KB-3-1 cytotox – kills parental KB-3-1 adenocarcinoma cells; actives 1.4% (n = 400,000); Potency, µM (series often up to 46.1 µM), actives largely listed as cytotoxic; KB-3-1 viability, CellTiter-Glo ATP luminescence, 72 h; AID 1347075; further: on the % scale 0 is the no-effect control and ±100 the full control effect; nearly all actives have a fitted effect of over 60% in size
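Using CellTiter-Glo luminescence, growth of non-resistant KB-3-1 adenocarcinoma cells is assessed 72 h after pin-tool compound addition at 37 °C. Normalized responses across the concentration series yield fitted curves.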
S2 tox – viability counter-screen for ATXN expression inhibitors | actives 0.49% (n = 400,000) | AID 651635 | S2 cells (HEK-293 line with an ATXN2-luciferase reporter) viability, CellTiter-Fluor protease fluorescence, 24 h | Potency, µM (highest dose often 56.7 µM), hits mostly cytotoxic; further: nearly all actives have a fitted effect of over 40% in size
TGFb inhibitor – TGF-b pathway inhibition | HepG2 CAGA-GFP TGF-b/SMAD3 reporter, GFP fluorescence, 18 h; TGF-beta stimulated, 500 pg/mL final | Potency, µM (doses to about 46.1 µM), for inactives: top-dose activity, negative = inhibition, usual class: inhibitors | actives 1.2% (n = 410,000); further: on the % scale 0 is the no-effect control and ±100 the full control effect; nearly all actives have a fitted effect of over 65% in size
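Read-out: total well GFP (ex488/em500-530) summed from mean per-cell fluorescence. Cells: HEPG2 CAGA-GFP, 1% FBS DMEM, 18 h at 37 degrees C with 500 pg/mL final TGF-beta. Unstimulated wells served as the full-inhibition control; stimulated DMSO wells = 0%.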
KB-V1 MDR tox – kills drug-selected multidrug resistant KB-V1 cells; KB-V1 MDR cells viability, CellTiter-Glo, 72 h; Potency, µM (doses to about 46.1 µM), most hits filed as cytotoxic; actives 3.4% (n = 400,000); AID 1347076; further: on the % scale 0 is the no-effect control and ±100 the full control effect; nearly all actives have a fitted effect of over 60% in size
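Luminescent ATP read-out (CellTiter-Glo, 10 min) measures survival of drug-selected KB-V1 MDR cells after 72 h, 37 degrees C compound exposure. Medium: phenol-red-free DMEM, 10% FBS. Values from fitted concentration-response curves.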
* hit, by the source's call; i = inactive; ? = inconclusive; nt = not tested or not shown; ! = not confirmed by another sample; [ ] = remark or other dose. The call rests on the fitted dose curve; in most records, active means well fitted curve in the direction sought with a large enough effect; inconclusive means small, poorly fitted or top-dose-only effect, or another doubt; inactive means no such curve, though single readings can be large; an effect the other way counts as inactive or inconclusive. Potency means the concentration at half of the fitted maximal effect.

SMILES	HepG2 viability	ATXN2 expr inh	KB-3-1 cytotox	S2 tox	TGFb inhibitor	KB-V1 MDR tox
Cc1cc(-c2nc3ncccc3o2)ccc1NC(=O)c1ccc([N+](=O)[O-])o1	6%	0%	i	i	9%	i
COc1ccc(-c2cc(NC=O)c3ncc(-c4cccc(C(F)(F)F)c4)n3c2)c(OC)c1	-35%	-33%	?	i	-24%	?
CC(CNC(=S)Nc1cc(F)cc(F)c1)CSc1ccc(Cl)cc1 (stereo not given)	-75%	?	i	?	18µM*	?
CCN(CC)S(=O)(=O)c1cc(NC(=O)c2ccccc2OCc2c(C)noc2C)ccc1C	-2%	-11%	i	i	-17%	7.3µM*
O=S1(=O)CCOC[C@H](CC2CCCCC2)N1Cc1cccc(C(F)(F)F)c1	13µM*!	-26%	?	i	?	13µM*!
N#Cc1ccc(C(=O)Nc2ccn(-c3ccccc3)n2)cc1	-11%	?	i	i	-4%	i
COC(=O)c1c(C)sc(-c2c(-c3ccc4c(c3)OCCO4)[nH]c3[nH]c(=O)[nH]c(=O)c23)c1O	1%	16%	i	i	158%	i
CCOC(=O)c1c(NC(=O)CCN2CCOCC2)sc2c1CC(C)(C)OC2	-24%	4%	i	i	5%	16µM*
O=C1CC(c2cccc(Br)c2)c2cc3c(cc2N1)CCC3 (stereo not given)	-71%	-20%	18µM*	?	?	7.3µM*
COc1ccc2cc(CN(CC3CCCO3)C(=S)Nc3ccccc3)c(=O)[nH]c2c1 (stereo not given)	-27%	-29%	5.8µM*	i	-27%	21µM*
CC1=CC(=O)C(C(C)C)=C/C1=C(\c1cc(C(C)C)c(OP(=O)(O)O)cc1C)c1ccccc1C(=O)O	-4%	-9%	16µM*	i	?	?
CCCCOc1cccc(C2c3c(-c4cc(C)ccc4O)n[nH]c3C(=O)N2CCOC)c1 (stereo not given)	-110%	?	?	?	?	?
Cc1ccc(C)n1-c1c(C(=O)NCCC(C)C)sc2ncccc12	-13%	-18%	i	i	?	i
O=S(=O)(Nc1cccnc1)c1cccc(C(F)(F)F)c1	-8%	-5%	i	i	-8%	i
Cc1ccnc(NC(=S)N2CCN(c3ccc(C(F)(F)F)cc3)CC2)c1	nt	nt	i	nt	nt	i
Cn1c(=O)n(C)c2cc(N3CCOCC3)c(NC(=O)c3c(F)cccc3F)cc21	1%	-2%	i	i	4%	i
N#C/C(=C(/O)c1cccc(F)c1)c1nc2ccccc2s1	-7%	nt	5.8µM*	i	-27%	2.9µM*
Cc1csc2nc(COC(=O)CNC(=O)c3ccc(F)cc3)cc(=O)n12	-3%	4%	i	i	-16%	i
COc1ccccc1CNc1nc2cc(-c3ccc(OC)c(OC)c3)sc2c(=O)n1C	4%	0%	?	i	?	9.2µM*
CCOC(=O)c1c(S(=O)(=O)N2CCC(C(=O)N3CCN(c4ccccc4F)CC3)CC2)c(C)n(C)c1C	-8%	-14%	i	i	12%	i
COC(=O)C1=C(C)NC(C)=C(C(=O)OCCN2CCN(C(c3ccccc3)c3ccccc3)CC2)C1c1cccc([N+](=O)[O-])c1 (stereo not given)	nt	14µM*	nt	?	nt	nt
COCCCCC(=NOCCN)c1ccc(C(F)(F)F)cc1	nt	?	nt	i	nt	nt
CCOc1ccc2[nH]c(=O)c(CN(CCc3ccccc3)C(=O)N3CCOCC3)cc2c1	0%	-6%	i	i	-13%	15µM*
O=C(C[n+]1ccccc1Cl)c1ccc2ccccc2c1	0%	nt	i	nt	-3%	i
CCCc1nnc(NC(=O)c2cccc(OC)c2)s1	-32%	45%	i	i	?	18µM*
SMILES	HepG2 viability	ATXN2 expr inh	KB-3-1 cytotox	S2 tox	TGFb inhibitor	KB-V1 MDR tox
Cc1cccc(NC(=O)C2CCCN(c3nnc(-n4c(C)ccc4C)s3)C2)c1C (stereo not given)	-22%	nt	nt	nt	nt	nt
O=C(NCCN1CCOCC1)c1ccc(Cl)c(S(=O)(=O)N2CCCC2)c1	-7%	-13%	nt	i	-16%	nt
Cc1ccc(NS(=O)(=O)c2cc3c(cc2N(C)C)CCC(=O)N3)cc1C	nt	nt	i	nt	nt	i
Cc1ccc(-n2cc(-c3ccccc3)c3c(N4CCCCC4)ncnc32)cc1	-34%	nt	nt	nt	-6%	nt
CCCCNC(=O)c1nc(C2CCN(S(=O)(=O)c3ccc(Cl)cc3)CC2)oc1-c1ccccc1	nt	nt	i	nt	nt	?
COc1cc(CNCc2c[nH]c3ccccc23)cc(OC)c1	-32%	-31%	i	?	-6%	7.3µM*
Cc1c(C(=O)NCCc2ccncc2)cnn1-c1nccc(-c2ccccc2C(F)(F)F)n1	nt	nt	nt	i	nt	nt
COc1ccc(NC(=O)C2C3CCC4C(CCC32)C4(Cl)Cl)cc1 (stereo not given)	19%	1%	i	i	6%	i
CCN(CC(=O)Nc1cc(C)on1)CC(=O)Nc1ccccc1C(F)(F)F	-31%	-14%	i	i	?	18µM*
Cc1ccc(-c2csc(NC(=O)c3ccc(-c4ccccc4)cc3)n2)o1	-32%	-12%	?	?	13µM*	15µM*
COC(=O)CNC(c1ccccc1)c1cc(Br)ccc1NC(C)=O (stereo not given)	3%	11%[11.3 µM]	i	i	5%	i
O=C(NC1CCCC1)c1cnn2c(C(F)(F)F)cc(-c3ccco3)nc12	-25%	8%	i	i	?	5.2µM*
COc1ccccc1Nc1nnc(SCC2CCCCO2)s1 (stereo not given)	-33%	-16%	16µM*	i	-9%	9.2µM*
CSc1ccc(NC(=O)N2CCN(c3nc4ccccc4s3)CC2)cc1	-21%	-20%	?	?	23%	2.6µM*
O=S(=O)(Nc1cccc2cccnc12)c1cccs1	-18%	nt	nt	nt	2.2µM*	nt
C=CC(=O)Nc1sc2c(c1C(N)=O)CCCC2	-53%	?	?	?	16µM*	?
Cc1nc2cc(NC(=O)[C@@H]3C[C@@H](Sc4ccccn4)CN3Cc3ccccc3F)ccc2s1	nt	nt	nt	i	nt	nt
COc1ccc(C2C(=O)N(CCc3ccccc3)CC(=O)N2C2CCCCC2)cc1 (stereo not given)	-7%	-2%	i	i	-9%	3.7µM*
COc1ccc(CN2CC(=O)N(c3ccc(C)cc3)C2=S)cc1OC	11%	-21%	i	i	-5%	i
